Screening data: PubChem, National Center for Advancing Translational Sciences (NCATS)
TDP1 cell CPT: qHTS for Inhibitors of human tyrosyl-DNA phosphodiesterase 1 (TDP1): qHTS in cells in presence of CPT | chicken DT40 Tdp1-/-;hTDP1 cells + 20 nM CPT, ATP luminescence, 48 h | Potency, µM (series often up to 46.2 µM), most hits filed as inhibitors | actives 12% (n = 420,000); note: nearly all actives have a fitted effect of over 55% in size
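Chicken DT40 Tdp1-/- cells stably complemented with human TDP1 were seeded at 400 cells/well in medium containing 20 nM camptothecin, exposed to pin-transferred compounds, and grown at 37 °C for at least 48 hr. Viability was read as ATP luminescence.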
VP16 counter: VP16 counterscreen qHTS for inhibitors of ROR gamma transcriptional activity; Drosophila S2 Gal4-VP16 UAS-luciferase, luminescence, 20 h; actives 3.5% (n = 310,000); Potency, µM (highest dose often 53.6 µM), hits mostly inhibitors;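 note: Gal4-VP16 expression switched on by copper sulfate through the metallothionein promoter; nearly all actives have a fitted effect of over 50% in size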
RORgamma inh: qHTS for inhibitors of ROR gamma transcriptional activity. Nuclear receptor ROR-gamma (Mus musculus), P51450. AID 2551, 2010. Drosophila S2 Gal4-RORgamma UAS-luciferase reporter, 20 h. Potency, µM (top dose mostly 53.6 µM), actives largely listed as inhibitors. actives 5.4% (n = 310,000); note: nearly all actives have a fitted effect of over 60% in size
Target sequence (P51450 whole entry, looked up, the tested form may be a part): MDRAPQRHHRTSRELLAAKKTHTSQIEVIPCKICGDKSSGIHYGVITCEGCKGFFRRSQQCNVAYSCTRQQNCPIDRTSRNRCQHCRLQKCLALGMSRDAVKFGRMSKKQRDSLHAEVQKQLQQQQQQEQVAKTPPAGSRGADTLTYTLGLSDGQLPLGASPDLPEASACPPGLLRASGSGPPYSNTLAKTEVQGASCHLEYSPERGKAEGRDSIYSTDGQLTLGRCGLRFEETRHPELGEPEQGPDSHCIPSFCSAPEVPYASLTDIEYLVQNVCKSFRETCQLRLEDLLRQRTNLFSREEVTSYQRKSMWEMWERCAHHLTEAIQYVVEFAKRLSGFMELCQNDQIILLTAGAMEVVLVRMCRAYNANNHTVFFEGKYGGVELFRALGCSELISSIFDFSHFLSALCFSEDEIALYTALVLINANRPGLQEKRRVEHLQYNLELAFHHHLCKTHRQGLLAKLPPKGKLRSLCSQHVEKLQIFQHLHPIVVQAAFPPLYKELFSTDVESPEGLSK
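Luminescence from a UAS-regulated Photinus luciferase reporter in stably transfected Drosophila Schneider cells is measured; decreased signal marks ROR gamma inhibition. Fusion expression is induced by 700 uM copper sulfate for 20 hr.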
LDHA inh: qHTS assay for inhibitors of human lactate dehydrogenase | AID 1347041, 2019 | actives 0.15% (n = 480,000) | purified LDHA, NADH/diaphorase-resazurin fluorescence; active compounds read low | L-lactate dehydrogenase A chain (Homo sapiens), P00338 | activity change, % (values are at about 110 or 230 µM); in the data active = activity change below about -30%; inconclusive = mostly about -25% to -30%
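LDH5 2 nM; NADH 0.06 mM, pyruvate 0.2 mM; 200 mM Tris pH 7.4, EDTA, Tween-20; 5 min RT. Detection: diaphorase 0.133 mg/mL + resazurin 37 µM, fluorescence ex540/em590 at 0 and 20 min; normalized to enzyme-free and DMSO wells.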
IL-1B inflam inh: qHTS for Inhibitors of Inflammasome Signaling: IL-1-beta AlphaLISA Primary Screen | activity change, % at 57.5 µM | AID 743279, 2014 | actives 4.7% (n = 360,000) | THP-1 LPS/ATP IL-1B secretion, AlphaLISA, 16 h; active compounds read low; in the data active = activity change below about -50%; inconclusive = mostly about -30% to -49%
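THP-1 cells pretreated 1 hr with compounds (up to 57.5 uM final), then stimulated with LPS (250 ng/mL final) plus ATP (1.25 mM final); secreted IL-1B measured by AlphaLISA after 16 hr, decreased signal indicating inhibition.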
TDP1 cell noCPT: qHTS for Inhibitors of human tyrosyl-DNA phosphodiesterase 1 (TDP1): qHTS in cells in absence of CPT; DT40 Tdp1-/- hTDP1 cells, no CPT, ATP luminescence, 48 h; Potency, µM (titrated, usually from 46.2 µM), most hits filed as inhibitors; actives 15% (n = 420,000); AID 686978, 2013; note: nearly all actives have a fitted effect of over 55% in size
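Chicken DT40 Tdp1-/- cells stably complemented with human TDP1 were seeded at 400 cells/well with DMSO in place of 20 nM camptothecin. After compound pinning, cells grew at least 48 hr at 37 °C; viability read by CellTiter-Glo luminescence.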
Hits are given with their value; – = inactive; ? = inconclusive; · = no result shown. Most compounds without a hit are left out; they make up all but 18% or so of the library. Unless noted, calls come from the whole dose curve; as a rule, active = well fitted curve in the direction sought with a large enough effect; inconclusive = small, poorly fitted or top-dose-only effect, or another doubt; inactive = no such curve, though single readings can be large; an effect the other way counts as inactive or inconclusive.

SMILES	TDP1 cell CPT	VP16 counter	RORgamma inh	LDHA inh	IL-1B inflam inh	TDP1 cell noCPT
O=C(Nc1ccc(S(=O)(=O)Nc2cnc3ccccc3n2)cc1)c1ccc(Br)cc1	·	·	·	–	·	·
Cc1ccccc1-c1cc(C(=O)Nc2sc(C)c(C)c2C(N)=O)c2ccccc2n1	16.4µM	–	–	–	–	18.4µM
Cc1ccc(S(=O)(=O)Nc2ccccc2NS(=O)(=O)c2ccc(C)cc2)cc1	–	·	·	–	–	–
Cc1cc(C)c(S(=O)(=O)N2CCCC2c2cc(C(C)C)no2)cc1C (stereo unspecified)	·	·	·	–	·	·
Cc1cc(C)cc(NC(=O)C2CCCN(S(=O)(=O)c3cccc4nsnc34)C2)c1 (stereo unspecified)	18µM	·	·	–	·	16µM
CCn1c(SCC(=O)N2CCN(c3ccccc3)CC2)nc2c([nH]c3ccccc32)c1=O	15µM	–	–	–	–	8.2µM
CCOc1cccc(/C=C2\NC(=O)NC2=O)c1O	·	·	·	–	·	·
O=C(C1CCCCC1)N1CCN(c2ccnc3cc(Cl)ccc23)CC1	10µM	?	–	–	?	12µM
CC1CCN(C(=O)c2ccc(-c3ccccc3Cl)o2)CC1	–	·	·	–	-100.3	?
Cc1ccc(C(=O)c2c(C)c(C)cc(C)c2C)cc1	·	·	·	–	·	·
Cc1ccnc(NC(=O)COc2ccccc2[N+](=O)[O-])c1	·	?	11µM	·	·	·
Oc1ccc(-c2onc(C(F)(F)F)c2-c2cscn2)c(O)c1	?	–	?	–	–	21µM
CC(=O)N1CCC(O)(c2cccc(C(F)(F)F)c2)CC1	–	–	–	–	–	–
Cc1c(N=C2N=C(NC(=O)Nc3ccc(Cl)cc3)c3ccccc32)c(=O)n(-c2ccccc2)n1C	18µM	–	–	–	–	23µM
CCCCCCn1cc(C(=O)OCC)c(=O)c2cc(F)c(F)cc21	?	–	–	–	?	23.1µM
Cc1ccc(CC2C(=O)N(C)c3ccc(Br)cc32)cc1 (stereo unspecified)	·	·	·	–	·	·
O=C(N/N=C/c1c[nH]c2ccccc12)c1ccccc1Cl	–	–	–	–	–	–
O=C(OCc1ccc(O)cc1)c1c(-c2ccsc2)oc2ccc(N3CCOCC3)cc12	18µM	–	–	–	–	13µM
Cc1ccc(C(=O)NC(=S)NCC2CCCO2)cc1 (stereo unspecified)	–	–	15.8µM	–	–	?
CC(C)c1c(C(=O)Nc2ccccc2)c(-c2ccccc2)c(-c2ccc(F)cc2)n1CC[C@@H](O)C[C@@H](O)CC(=O)O	?	–	–	·	·	15µM
Cc1nc2n(n1)C(C(=O)Nc1ccc(C(C)C)cc1)CC(=O)N2 (stereo unspecified)	·	·	·	–	·	·
CC(=O)NC(c1ccc(F)c(F)c1)c1nc(-c2cccc(C(=O)O)c2)cs1 (stereo unspecified)	–	·	·	–	–	–
COc1ccc(C(=O)c2cc([N+](=O)[O-])ccc2N2CCN(C)CC2)cc1	2.6µM	–	–	–	–	3.3µM
O=C(O)c1ccc2c(c1)N(Cc1ccccc1)C(=O)c1ccccc1S2=O (stereo unspecified)	?	–	?	–	–	–
CC(C)(C)N1C(=O)[C@H]2[C@@H](c3ccc(Br)cc3)N3C(=O)N(c4ccc(Br)cc4)C(=O)[C@@]3(Cc3ccccc3)[C@H]2C1=O	20.6µM	–	–	–	–	?
SMILES	TDP1 cell CPT	VP16 counter	RORgamma inh	LDHA inh	IL-1B inflam inh	TDP1 cell noCPT
C[C@H](O)[C@@H]1C(=O)N2CCc3ccc(-c4ccccc4)cc3[C@@H]2C[C@@H]1N(C)C(=O)c1ccc(C#N)cc1	?	·	·	–	–	?
CCCNC(=O)N1CCN(c2oc(-c3ccco3)nc2C#N)CC1	·	·	·	–	·	·
Cc1ccc(S(=O)(=O)NNc2c3ccccc3nc3ccc(Cl)cc23)cc1	23.1µM	·	·	–	–	8.2µM
O=C(c1ccc2c(c1)N(Cc1ccc(Cl)cc1)C(=O)c1ccccc1S2(=O)=O)N1CCN(c2ccccn2)CC1	16µM	·	·	–	·	23µM
CCOC(=O)c1cnc2ccc(C(=O)OC)cc2c1Nc1ccc(N2CCOCC2)cc1	10µM	·	·	–	·	12µM
COc1ccc(/C=C2\N=C(SC)NC2=O)cc1	–	?	13µM	–	–	–
COc1cc(OC)c(-c2nc(-c3ccncc3)no2)cc1OC	?	–	–	–	·	16µM
COC(C/C=C/C(=O)[C@H](C)OCc1ccccc1)OC	5.2µM	·	·	–	–	7.3µM
COc1ccc(C(=O)N2CCC3(CCCN(c4cccc(-c5ccccc5)c4)C3)CC2)cc1	?	–	–	·	·	20.6µM
CC1(C(=O)Nc2ccccc2)CCN1C(=O)CCc1ccc(Cl)cc1Cl (stereo unspecified)	?	·	·	–	–	20.6µM
CCN(CC)CCNC(=O)c1c(C)n(-c2ccccc2)c2cc(Br)c(OC)cc12	?	–	–	–	?	18.4µM
Oc1ccccc1Nc1nc(NCc2ccccc2)c2ccccc2n1	11.6µM	22.4µM	?	–	-100.6	11.6µM
Cc1cccc(OCCNc2cc(N3CCN(CCO)CC3)ccc2[N+](=O)[O-])c1	?	–	?	–	–	21µM
O=C(NCCc1ccc(C(F)(F)F)cc1)c1cccnc1	·	·	·	–	·	·
CC(C)C[C@H]1CN([C@@H](Cc2ccccc2)CN2CCC[C@@H]2CN2C(=O)C(=O)NC[C@@H]2Cc2ccccc2)C(=O)C(=O)N1CC1CCCCC1	21µM	·	·	–	-59	16µM
CCC(NC(=O)c1ccccc1NC(=O)c1ccco1)C(=O)NNC(=O)c1ccc(OC)cc1 (stereo unspecified)	–	–	–	–	-120.0	–
Cc1cccc(C)c1NC(=O)N1CCN(S(C)(=O)=O)CC1	·	·	·	–	·	·
COc1cccc2sc(N(CCN(C)C)C(=O)c3ccc4c(c3)CCCC4)nc12	?	–	–	–	–	?
Clc1ccc(Nc2nc(NCC3CCCO3)nc3c2cnn3-c2ccccc2)cc1 (stereo unspecified)	·	·	·	–	·	·
OC(c1ccccc1)C1CN(Cc2ccccc2)CCC1(O)c1ccccc1 (stereo unspecified)	?	–	–	–	–	?
CS(=O)(=O)Nc1ccc(-c2n[nH]c(=S)n2-c2ccccc2)cc1	–	–	?	–	–	?
COc1ccc(C(=O)/C=C/c2ccc(C)cc2)c(OC)c1	·	·	·	–	·	·
